# In PubChem BioAssay AID1851 (National Center for Advancing Translational Sciences (NCATS), 2009):
# Values joined by “and” are separate entries in the source; they are usually repeats but may differ in a detail not shown here. Identical values can stand only once. Out of some 16,000 compounds screened, about 5,800 (36%) were called active. Inconclusive results (about 23%) are left out. The list shows a part of the results. A number with no mark means an inactive call. Calls follow the shape of the dose curve; as a rule, active = well fitted curve in the direction sought with a large enough effect; inconclusive = small, poorly fitted or top-dose-only effect, or effect the other way; inactive = no such curve, though single readings can be large or run the other way.
# Target: Cytochrome P450 2C19 (Homo sapiens) (UniProt P33261)
# Sequence (P33261 whole entry, looked up): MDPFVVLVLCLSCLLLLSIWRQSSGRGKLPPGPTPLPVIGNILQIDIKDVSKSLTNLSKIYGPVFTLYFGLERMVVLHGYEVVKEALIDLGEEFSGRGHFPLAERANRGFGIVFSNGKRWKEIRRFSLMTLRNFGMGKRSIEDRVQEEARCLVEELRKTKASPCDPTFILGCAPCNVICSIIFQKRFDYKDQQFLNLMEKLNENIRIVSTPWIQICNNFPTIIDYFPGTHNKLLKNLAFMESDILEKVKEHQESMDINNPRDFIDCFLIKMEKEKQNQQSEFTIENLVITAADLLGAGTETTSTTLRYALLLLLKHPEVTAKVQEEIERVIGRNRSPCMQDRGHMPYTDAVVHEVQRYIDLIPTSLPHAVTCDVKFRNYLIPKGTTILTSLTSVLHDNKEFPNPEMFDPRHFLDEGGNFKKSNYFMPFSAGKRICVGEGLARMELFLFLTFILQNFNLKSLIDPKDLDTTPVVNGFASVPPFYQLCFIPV
# Assay: Cytochrome panel assay with activity outcomes
# Conditions: recombinant CYP, pro-luciferin dealkylation, luminescence, p450-cyp2c19; series mostly up to 57.1 µM
# % is scaled to controls: 0 for no effect and ±100 for the full control effect.
SMILES,AC50,"activity, negative = inhibition"
O=C(N/N=C1\CCCc2ccccc21)c1ccc([N+](=O)[O-])cc1Cl,4.47 µM (active),–
COc1ccc(C2C(C#N)=C(N)N(Nc3ccccc3)C3=C2C(=O)CC(C)(C)C3)cc1C (stereo not given),2.24 µM (active),–
C[C@@]12CCC(=O)C=C1CC[C@H]1[C@H]3CC[C@](O)(C(=O)CO)[C@]3(C)CC(=O)[C@@H]12,inactive,–
COc1ccc(NC(=O)COC(=O)c2c(-c3ccccc3)noc2C)cc1,8.91 µM (active),–
COc1[nH]c2ccc(F)cc2c1C(=O)OCC1CCN(CCNS(C)(=O)=O)CC1,inactive,–
CC(C)NC(=O)/C(=N\O)c1ccccc1,inactive,–
Cc1ccc(C(=O)COC(=O)CNC(=O)C(c2ccccc2)c2ccccc2)cc1[N+](=O)[O-],5.01 µM (active),–
COc1cc(O)oc1C=Nc1ccc(C(F)(F)F)cc1,7.08 µM (active),–
CSc1ccc(NC(=O)NCCN2CCc3ccccc3C2)cc1,15.8 µM (active),–
C/C(CCN1CCCCc2nc(C)c(C)cc21)=N\O[C@@H](C)c1cn([C@H](CO)Cc2ccccc2)nn1,–,-12.5% [at 11.4 µM] and 36.9% [at 11.4 µM]
CCN(CC)C(=O)Cn1cc(/C=C(\C#N)C(=O)N2CCN(c3ccccc3)CC2)c2ccccc21,2 µM (active),–
COC(=O)/C(=C\C(=O)c1ccccc1)Nc1cccc(C(F)(F)F)c1,5.01 µM (active),–
CC(C)CC(C(=O)NCC1CCCO1)N(C(=O)Cn1nnc(-c2ccc(F)cc2)n1)c1ccccc1F (stereo not given),25.1 µM (active),–
C[C@@]12CC3CC(N)(C1)C[C@@](C)(C3)C2,–,-6.2% [at 25.6 µM]
O=C(c1cc(C(F)(F)F)cc(C(F)(F)F)c1)N1CCC2(CC1)CCN(c1ncccn1)CC2,inactive,–
O=C(CCn1c(=O)[nH]c2ccsc2c1=O)Nc1ccc(F)c(F)c1,inactive,–
O=C1CSC(c2ccccc2F)N1c1cc(Cl)ccc1O (stereo not given),0.891 µM (active),–
CC(C)CC(=O)N1CCN(Cc2cccc(F)c2)CC1,3.55 µM (active),–
Cc1cc(C)c(S(=O)(=O)N2CCN(c3ccc([N+](=O)[O-])c(NCC4CCCO4)c3)CC2)c(C)c1 (stereo not given),3.16 µM (active),–
Cn1c(=S)c2[nH]c(SCCN3CCCC3)nc2n(C)c1=O,–,57% [at 11.4 µM]
O=C(Cc1ccc(-n2c(=O)[nH]c3ccccc3c2=O)cc1)N1CCN(c2cccc(Cl)c2)CC1,8.91 µM (active),–
C=CCSc1nc(Oc2ccccc2)c2sccc2n1,2.24 µM (active),–
Nc1nc(N)c2[nH]cnc2n1 (tested in a mixture with another compound),–,6.99% [at 11.4 µM]
CON1C(=O)C(=O)N(OC)C2CCCCC21 (stereo not given),inactive,–

SMILES,AC50,"activity, negative = inhibition"
O=C(CN1C(=O)C2C3C=CC(C3)C2C1=O)Nc1ccc(C(=O)O)cc1 (stereo not given),inactive,–
FC(F)Sc1ccc(N=C2NN=C(c3ccc4c(c3)OCCO4)CS2)cc1,2.24 µM (active),–
Cc1cc(-c2n[nH]c(=S)o2)c(C)n1-c1ccccc1,inactive,–
CCN(CC)c1ccc2c(c1)OC(N)=C(C#N)C2c1cccnc1 (stereo not given),0.891 µM (active),–
O=C(CN1CCN(C2CCCCC2)CC1)NCCC1=CCCCC1,inactive,–
COCCn1c(=O)c(-c2cc(F)cc(F)c2)nc2cnc(N3CCNCC3)nc21,inactive,–
CS(=O)(=O)Nc1cccc(-c2ccc3ncnc(N4CCOCC4)c3c2)c1,inactive,–
CC1=CC=CN2CC(O)CN=C12 (stereo not given),inactive,–
CCOc1cc(/C=C2/C(=O)N(c3ccccc3)N=C2C)ccc1OC(=O)c1ccco1,14.1 µM (active),–
COC(=O)c1cc(OC)c(OC)cc1NC(=S)N1CCN(C)CC1,inactive,–
C[C@@]1(C(NC(=O)c2ccc(-c3ccccc3)cc2)c2ccc(Cl)cc2)C[C@H]1C1CCCCC1 (stereo not given in full),inactive,–
COC(=O)c1ccc(NC(=O)c2cc3sccc3n2C)cc1,7.94 µM (active),–
COc1ccc(OC)c(NC(=O)[C@H]2CC=CC[C@H]2C(=O)O)c1,inactive,–
O=C(O)c1c2c(c(O)c3c1CN(C1CCCCC1)CO3)OCN(C1CCCCC1)C2,–,22.2% [at 11.4 µM]
CCc1ccc(C(=O)CN(C#N)c2nc(C)cc(C)n2)cc1,10 µM (active),–
COC(=O)[C@@]1(Cc2ccc(OC)cc2)[C@H]2c3cc(C(=O)N4CCCC4)n(Cc4cc(F)cc5c4OCOC5)c3C[C@H]2CN1C(=O)c1ccccc1,7.94 µM (active),–
COC(=O)[C@@]1(Cc2ccccc2)[C@H]2c3cc(C(=O)N4CCCC4)n(Cc4cccc5ccccc45)c3C[C@H]2CN1C(=O)c1ccccc1,2.51 µM (active),–
O=C1CCC(c2ccccc2)=NN1c1nc2ccccc2s1,–,6.12% [at 11.4 µM]
CN(Cc1cc(C(C)(C)C)cc(Br)c1O)Cc1cc(C(C)(C)C)cc(Br)c1O,3.16 µM (active),–
N#Cc1ccc(CN2CCC3(CC2)CCN(C(=O)c2cc(C(F)(F)F)cc(C(F)(F)F)c2)CC3)cc1,inactive,–
O=C(Nc1ccc(-c2nc3ccccc3o2)cc1)c1ccc(N2CCOCC2)c([N+](=O)[O-])c1,5.01 µM (active),–
Cc1ccc(C(=O)COC(=O)c2ccccc2N2C(=O)C3C4CCC(C4)C3C2=O)cc1C (stereo not given),14.1 µM (active),–
COCOc1cc(OC)ccc1C(=O)/C=C\c1ccc2c(c1)OCO2,0.1 µM (active),–
O=C(Nc1cccc(F)c1)N1CCCC2(CCNCC2)C1,inactive,–

SMILES,AC50,"activity, negative = inhibition"
Cc1c(C(=O)NN2CCN(C)CC2)cccc1[N+](=O)[O-],inactive,–
COC(=O)N1CCC2(CCCN(Cc3ccccc3OC)C2)CC1,inactive,–
N[C@@H](C(=O)O)c1ccc(C(=O)O)cc1,inactive,–
Cc1ccc(SCCCn2cnc3ccccc3c2=O)cc1,2.24 µM (active),–
COC(=O)c1sc2ccccc2c1-n1cccc1C(=O)C(=O)Nc1ccc(Cl)cc1,5.01 µM (active),–
CCNC(=S)N1CC(C)OC(C)C1 (stereo not given),inactive,–
c1cc(CNCCCN2CCOCC2)ccn1,7.94 µM (active),–
CN(Cc1ccco1)c1ncnc2ccc(-c3cccc(NS(C)(=O)=O)c3)cc12,7.94 µM (active),–
Cc1cc(C(=O)N[C@H](c2ccccc2)[C@@]2(C)C[C@@H]2[C@@H](C)C(=O)Nc2ccc3ccccc3c2)n(C)n1,15.8 µM (active),–
N#Cc1ccc(CN2CCCC3(CCN(C(=O)c4cccc(F)c4)CC3)C2)cc1,inactive,–
CCC(C)NC(=O)c1ccccc1NC(=O)Nc1ccccc1 (stereo not given),10 µM (active),–
CO[C@@H]1COC(=O)[C@H](Cc2ccccc2)NC(=O)C/C=C\[C@@H](C)[C@H](OC)COC(=O)[C@@H](C)NC(=O)C/C=C\[C@H]1C,–,10.6% [at 11.4 µM]
N#Cc1cccc(NC(=O)N2CCC3(CC2)CCN(C(=O)c2csnn2)CC3)c1,inactive,–
Cn1c(C(F)(F)F)nc2c(=O)oc3ccccc3c21,inactive,–
CN(C)c1ncc2nc(-c3ccc(F)cc3)c(=O)n(C3CC3)c2n1,inactive,–
CCn1c(-c2ccccc2Cl)nn(CC(=O)Nc2ccccc2OC)c1=S,0.891 µM (active),–
Cn1cc(-c2nc3cnc(N4CCOCC4)nc3n(CCC#N)c2=O)c2ccccc21,inactive,–
Cc1cc(N)n2ncc(-c3ccc(Cl)cc3)c2n1,15.8 µM (active),–
O=C(O)CC[C@@H](C(=O)O)N1C(=O)c2ccccc2C1=O,inactive,–
COc1ccc(NC(C)=O)cc1NC(=O)CN1CCN(C2c3ccccc3-c3ccccc32)CC1,2.51 µM (active),–
COC(=O)c1ccc(Cl)c(NC(=O)c2ccc(-c3ccccc3)cc2)c1,inactive,–
CSc1n[nH]c(-c2sccc2OCc2ccc(C)cc2)n1,1.12 µM (active),–
Cn1c(=O)c2cc(S(=O)(=O)NCCC(=O)Nc3ccc(Cl)cc3)ccc2n(C)c1=O,inactive,–
O=C(Nc1ccccc1)N1CC2(CCN(C(=O)c3ccco3)CC2)C1,inactive,–

SMILES,AC50,"activity, negative = inhibition"
Cc1ccc(-c2ccc(=O)n(CC(=O)NCc3ccco3)n2)cc1,7.94 µM (active),–
O=C1Nc2ccccc2C(O)(C(=O)NCc2ccc3c(c2)OCO3)N1c1ccc(Cl)c(Cl)c1 (stereo not given),inactive,–
COc1ccc(C(C(=O)NC2CCCC2)N(Cc2ccc(F)cc2)C(=O)c2ccn[nH]2)cc1OC (stereo not given),10 µM (active),–
COc1cc(NC(=O)c2cc3nc(-c4ccccc4)cc(-c4ccccc4)n3n2)cc(OC)c1OC,6.31 µM (active),–
CCOc1cc(C2NN=C(c3ccccc3)S2)ccc1OCc1ccccc1Cl (stereo not given),5.01 µM (active),–
Cc1ccc(NC(=S)NC2CCCC2)cc1,3.55 µM (active),–
Cc1cccc(CNc2nc(-c3cccc(NS(C)(=O)=O)c3)nc3ccccc23)c1,2.51 µM (active),–
COc1ccc2c(c1)N(CC[C@H]1CCCCN1C)c1ccccc1S2,–,-12% [at 11.4 µM]
CCOC(=O)c1[nH]c2cc(OC)c(OC)cc2c1NC(=O)c1nonc1C,inactive,–
COC(=O)[C@@]1(Cc2ccccc2)[C@H]2c3cc(C(=O)N4CCCC4)n(Cc4ccsc4Br)c3C[C@H]2CN1C(=O)c1ccccc1,2.51 µM (active),–
Cc1ccc(NC(=S)N2CCN(C3CCCCC3)CC2)cc1,6.31 µM (active),–
NS(=O)(=O)c1ccc(NCc2ccccc2OCc2ccccc2F)cc1,6.31 µM (active),–
NCCNc1ncnc2ccc(Cl)cc12,–,-2.27% [at 11.4 µM]
Cc1ccccc1-c1nc(CS(=O)CC(=O)NCCN2CCN(Cc3ccccc3)CC2)c(C)o1 (stereo not given),17.8 µM (active),–
O=C(c1cc(C(F)(F)F)cc(C(F)(F)F)c1)N1CCC[C@@]2(CCN(c3ccccc3)C2)C1,inactive,–
COCCn1c(=O)c(-c2ccc(F)cc2)nc2cnc(Oc3ccccc3)nc21,inactive,–
COC(=O)C/C=C\[C@@H](C)[C@@H](/C=N\OC[C@@H](O)COCc1ccco1)OC,–,-19.2% [at 11.4 µM]
C[C@@H](C1=C(CCN(C)C)Cc2ccccc21)c1ccccn1,2.51 µM (active),–
CCN1C(=O)C(CC(=O)Nc2ccc(OC)cc2)N(Cc2cccs2)C1=S (stereo not given),0.355 µM (active),–
CCOC(=O)c1cnc(-c2ccccc2)nc1Oc1ccccc1,14.1 µM (active),–
CCN(CC)Cc1c(O)ccc2c(=O)c(Oc3ccccc3OC)coc12,inactive,–
O=C(NCCCn1ccnc1)c1ccc(Br)c(S(=O)(=O)N2CCOCC2)c1,17.8 µM (active),–
COCCNc1nc(-c2c(C)noc2C)nc2ccccc12,inactive,–
